The record followed here is article PMC7862700, “An all-to-all approach to the identification of sequence-specific readers for epigenetic DNA modifications on cytosine”.

What all share (experiment): DAPPL (digital affinity profiling via proximity ligation, sequencing); 10 mM Tris-HCl pH 7.5, 50 mM NaCl, 1 mM DTT, 4% glycerol, room temperature, 30 min; GST-TFs on glutathione beads, 16-mer random dsDNA library, 0.1% formaldehyde crosslink after washing; high values mean tight binding
What all share (conditions): protein: recombinant; tags: N-terminal GST; dsDNA, one strand shown

One experiment deals with T1, ELK1 (Homo sapiens, UniProt P19419 1-428).
T1 sequence: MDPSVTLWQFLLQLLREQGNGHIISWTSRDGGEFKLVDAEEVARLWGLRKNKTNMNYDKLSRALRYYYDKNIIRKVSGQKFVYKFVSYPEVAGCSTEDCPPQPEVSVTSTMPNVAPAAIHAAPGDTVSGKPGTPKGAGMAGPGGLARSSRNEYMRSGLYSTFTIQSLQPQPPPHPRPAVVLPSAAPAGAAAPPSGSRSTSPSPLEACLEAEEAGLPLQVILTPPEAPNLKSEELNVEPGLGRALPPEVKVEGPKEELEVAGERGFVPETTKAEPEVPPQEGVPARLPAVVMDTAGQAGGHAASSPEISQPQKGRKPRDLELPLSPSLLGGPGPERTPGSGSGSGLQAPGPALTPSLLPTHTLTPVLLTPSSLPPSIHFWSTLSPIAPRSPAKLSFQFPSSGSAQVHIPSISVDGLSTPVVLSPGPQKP
The gist of the method: (§1)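 GST fusions of human transcription factors were expressed in yeast and captured with glutathione beads. Once given DNA barcodes and pooled alongside a tag-only sample, they were incubated for 30 min at room temperature with 200 nmole of a random double-stranded 16-mer DNA library in Tris/NaCl/DTT/glycerol buffer, then washed, crosslinked (0.1% formaldehyde), proximity-ligated, PCR-amplified and sequenced on an Illumina NextSeq500. The binding signal of each hexamer is its read frequency for a factor divided by its frequency for the tag-only sample.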

The next experiment deals with T2, GABPA (Homo sapiens, UniProt Q06546 1-454).
T2 sequence: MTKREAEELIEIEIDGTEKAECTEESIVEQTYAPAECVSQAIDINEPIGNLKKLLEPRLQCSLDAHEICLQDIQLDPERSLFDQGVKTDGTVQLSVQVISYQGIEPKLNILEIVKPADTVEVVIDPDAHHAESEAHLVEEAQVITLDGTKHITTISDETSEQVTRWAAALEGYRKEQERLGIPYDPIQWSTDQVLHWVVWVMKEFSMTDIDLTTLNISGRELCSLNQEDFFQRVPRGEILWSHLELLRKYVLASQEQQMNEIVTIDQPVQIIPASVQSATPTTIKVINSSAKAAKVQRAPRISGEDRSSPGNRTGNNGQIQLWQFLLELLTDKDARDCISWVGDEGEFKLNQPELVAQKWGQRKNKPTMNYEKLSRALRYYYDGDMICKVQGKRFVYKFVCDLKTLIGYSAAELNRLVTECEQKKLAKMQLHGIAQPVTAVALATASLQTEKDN
The gist of the method:
as §1

Another experiment addresses T3, ERG (Homo sapiens, UniProt P11308 1-479).
T3 sequence: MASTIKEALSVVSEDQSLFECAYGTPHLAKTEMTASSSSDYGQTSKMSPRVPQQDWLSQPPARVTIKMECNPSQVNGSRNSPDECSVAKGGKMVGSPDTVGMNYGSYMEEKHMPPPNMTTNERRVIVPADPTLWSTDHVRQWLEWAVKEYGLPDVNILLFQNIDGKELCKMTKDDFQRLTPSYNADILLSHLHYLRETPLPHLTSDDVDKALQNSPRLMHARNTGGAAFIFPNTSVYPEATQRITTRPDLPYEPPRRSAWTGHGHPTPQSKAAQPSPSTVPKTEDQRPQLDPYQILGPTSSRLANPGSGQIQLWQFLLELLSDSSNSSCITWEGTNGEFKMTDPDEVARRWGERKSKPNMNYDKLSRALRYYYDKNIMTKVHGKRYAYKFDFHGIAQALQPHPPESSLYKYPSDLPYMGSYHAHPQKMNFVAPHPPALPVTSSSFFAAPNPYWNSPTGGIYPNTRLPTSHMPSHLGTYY
The method in brief: as §1

The target of another experiment is ELF1 (Homo sapiens, UniProt P32519 1-619). The method in brief:
as §1

The next experiment deals with T4, EHF (Homo sapiens, UniProt Q9NZC4 1-300).
T4 sequence: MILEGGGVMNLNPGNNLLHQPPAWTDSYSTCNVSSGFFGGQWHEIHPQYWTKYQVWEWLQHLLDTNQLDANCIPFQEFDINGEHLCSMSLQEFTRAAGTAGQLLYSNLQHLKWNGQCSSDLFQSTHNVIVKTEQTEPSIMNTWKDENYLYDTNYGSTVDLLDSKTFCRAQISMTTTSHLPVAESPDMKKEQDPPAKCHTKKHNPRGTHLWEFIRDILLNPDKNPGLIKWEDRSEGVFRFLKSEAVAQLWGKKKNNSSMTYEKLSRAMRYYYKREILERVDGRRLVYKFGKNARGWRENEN
The method in brief: as §1

The target in a further experiment is SPI1 (Homo sapiens, UniProt P17947 1-270). The method in brief: as §1
A further experiment has as its target SPIB (Homo sapiens, UniProt Q01892 1-262). The method in brief:
as §1

Another experiment has as its target T5, FEV (Homo sapiens, UniProt Q99581 1-238).
T5 sequence: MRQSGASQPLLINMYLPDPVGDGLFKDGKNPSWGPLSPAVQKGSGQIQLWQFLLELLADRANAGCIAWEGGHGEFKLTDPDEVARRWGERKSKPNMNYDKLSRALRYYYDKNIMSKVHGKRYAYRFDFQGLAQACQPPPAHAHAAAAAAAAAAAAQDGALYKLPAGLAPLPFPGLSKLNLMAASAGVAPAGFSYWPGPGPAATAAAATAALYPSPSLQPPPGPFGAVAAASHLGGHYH
The gist of the method:
as §1

The next experiment has as its target ETV5 (Homo sapiens, UniProt P41161 1-510). The gist of the method:
as §1

A further experiment has as its target ELF4 (Homo sapiens, UniProt Q99607 1-663). The gist of the method:
as §1

In another experiment the target is T6, ETV2 (Homo sapiens, UniProt O00321 1-342).
T6 sequence: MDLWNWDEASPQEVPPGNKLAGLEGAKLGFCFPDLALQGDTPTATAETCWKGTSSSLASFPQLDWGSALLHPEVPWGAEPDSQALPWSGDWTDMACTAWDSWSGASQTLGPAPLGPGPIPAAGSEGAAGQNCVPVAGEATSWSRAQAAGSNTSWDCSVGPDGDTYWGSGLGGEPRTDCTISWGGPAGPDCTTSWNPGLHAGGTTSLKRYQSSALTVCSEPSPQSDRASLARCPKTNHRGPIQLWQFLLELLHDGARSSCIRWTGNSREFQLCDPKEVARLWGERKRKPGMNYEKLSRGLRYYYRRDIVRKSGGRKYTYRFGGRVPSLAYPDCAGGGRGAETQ
The gist of the method:
as §1

The next experiment has as its target T7, ELF3 (Homo sapiens, UniProt P78545 1-371).
T7 sequence: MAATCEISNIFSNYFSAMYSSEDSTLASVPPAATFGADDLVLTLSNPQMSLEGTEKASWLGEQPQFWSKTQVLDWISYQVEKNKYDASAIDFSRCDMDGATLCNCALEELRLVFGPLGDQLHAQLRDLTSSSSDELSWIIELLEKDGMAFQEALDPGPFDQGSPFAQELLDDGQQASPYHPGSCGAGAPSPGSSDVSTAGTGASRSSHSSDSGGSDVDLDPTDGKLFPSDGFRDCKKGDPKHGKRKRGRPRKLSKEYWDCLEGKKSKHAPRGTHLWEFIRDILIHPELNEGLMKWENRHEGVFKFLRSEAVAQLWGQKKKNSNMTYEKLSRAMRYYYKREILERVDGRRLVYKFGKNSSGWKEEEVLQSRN
The method in brief: as §1

In a further experiment the target is ETV1 (Homo sapiens, UniProt P50549 1-477). The gist of the method:
as §1

Another experiment concerns the target T8, ERF (Homo sapiens, UniProt P50548 1-548).
T8 sequence: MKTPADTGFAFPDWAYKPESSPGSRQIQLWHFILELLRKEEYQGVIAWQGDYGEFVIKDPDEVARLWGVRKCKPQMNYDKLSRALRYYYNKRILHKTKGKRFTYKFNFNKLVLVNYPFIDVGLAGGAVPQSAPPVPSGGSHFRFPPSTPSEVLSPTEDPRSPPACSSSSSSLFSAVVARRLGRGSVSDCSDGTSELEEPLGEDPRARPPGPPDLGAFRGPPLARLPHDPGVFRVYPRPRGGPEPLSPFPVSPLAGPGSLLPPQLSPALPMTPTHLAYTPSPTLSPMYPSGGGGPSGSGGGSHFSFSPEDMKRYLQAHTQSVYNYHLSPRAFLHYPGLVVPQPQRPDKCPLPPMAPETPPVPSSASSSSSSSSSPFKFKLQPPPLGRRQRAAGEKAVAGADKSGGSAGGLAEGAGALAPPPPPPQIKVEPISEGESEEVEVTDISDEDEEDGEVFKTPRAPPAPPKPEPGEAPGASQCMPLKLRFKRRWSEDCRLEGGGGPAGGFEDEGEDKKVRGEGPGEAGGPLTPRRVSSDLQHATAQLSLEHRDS
The method in brief: as §1

The target in another experiment is T9, ETV3L (Homo sapiens, UniProt Q6ZN32 1-361).
T9 sequence: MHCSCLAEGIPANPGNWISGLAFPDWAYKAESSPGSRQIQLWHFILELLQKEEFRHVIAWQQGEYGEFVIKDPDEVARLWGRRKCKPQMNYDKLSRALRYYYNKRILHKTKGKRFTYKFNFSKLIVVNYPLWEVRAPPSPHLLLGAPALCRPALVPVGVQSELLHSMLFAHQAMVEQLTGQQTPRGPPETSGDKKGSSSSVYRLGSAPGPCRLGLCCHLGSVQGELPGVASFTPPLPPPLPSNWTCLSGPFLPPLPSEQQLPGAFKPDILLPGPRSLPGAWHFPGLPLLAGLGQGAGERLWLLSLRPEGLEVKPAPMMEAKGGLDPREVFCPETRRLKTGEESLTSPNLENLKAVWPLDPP
The gist of the method: as §1

In a further experiment the target is T10, ETS2 (Homo sapiens, UniProt P15036 1-469).
T10 sequence: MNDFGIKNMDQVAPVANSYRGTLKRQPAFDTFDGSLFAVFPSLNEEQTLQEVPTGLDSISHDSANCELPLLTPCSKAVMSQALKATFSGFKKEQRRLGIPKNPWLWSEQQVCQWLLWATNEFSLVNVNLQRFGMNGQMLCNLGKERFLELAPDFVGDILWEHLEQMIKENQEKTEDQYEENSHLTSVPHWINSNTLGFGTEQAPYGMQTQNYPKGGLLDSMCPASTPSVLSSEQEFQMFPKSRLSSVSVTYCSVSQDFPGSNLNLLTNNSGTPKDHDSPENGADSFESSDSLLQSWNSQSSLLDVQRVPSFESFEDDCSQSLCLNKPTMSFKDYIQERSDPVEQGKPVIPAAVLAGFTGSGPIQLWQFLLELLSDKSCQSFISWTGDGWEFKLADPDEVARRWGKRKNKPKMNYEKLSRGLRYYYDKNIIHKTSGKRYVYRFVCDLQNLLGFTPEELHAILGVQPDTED
The method in brief: as §1

A further experiment concerns the target T11, ETV7 (Homo sapiens, UniProt Q9Y603 1-341).
T11 sequence: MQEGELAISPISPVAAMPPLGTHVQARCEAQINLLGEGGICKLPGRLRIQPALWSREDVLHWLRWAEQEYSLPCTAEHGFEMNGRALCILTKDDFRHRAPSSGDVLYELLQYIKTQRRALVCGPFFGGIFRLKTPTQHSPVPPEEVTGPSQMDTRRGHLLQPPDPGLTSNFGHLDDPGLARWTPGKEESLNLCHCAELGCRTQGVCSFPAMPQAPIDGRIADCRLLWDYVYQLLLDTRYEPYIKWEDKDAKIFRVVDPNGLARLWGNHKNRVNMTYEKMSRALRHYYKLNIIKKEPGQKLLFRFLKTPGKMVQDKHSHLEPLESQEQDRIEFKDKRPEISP
The method in brief:
as §1

A further experiment concerns the target T12, ETV3 (Homo sapiens, UniProt P41162-2 1-143).
T12 sequence: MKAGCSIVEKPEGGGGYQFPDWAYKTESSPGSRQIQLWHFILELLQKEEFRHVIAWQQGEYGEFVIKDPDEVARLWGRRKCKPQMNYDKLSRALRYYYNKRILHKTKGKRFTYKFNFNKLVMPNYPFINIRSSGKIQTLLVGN
The gist of the method: as §1

For a further experiment, the target named is ETV6 (Homo sapiens, UniProt P41212 1-452). The method in brief:
as §1

Sequence of ETV1 (P50549 whole entry): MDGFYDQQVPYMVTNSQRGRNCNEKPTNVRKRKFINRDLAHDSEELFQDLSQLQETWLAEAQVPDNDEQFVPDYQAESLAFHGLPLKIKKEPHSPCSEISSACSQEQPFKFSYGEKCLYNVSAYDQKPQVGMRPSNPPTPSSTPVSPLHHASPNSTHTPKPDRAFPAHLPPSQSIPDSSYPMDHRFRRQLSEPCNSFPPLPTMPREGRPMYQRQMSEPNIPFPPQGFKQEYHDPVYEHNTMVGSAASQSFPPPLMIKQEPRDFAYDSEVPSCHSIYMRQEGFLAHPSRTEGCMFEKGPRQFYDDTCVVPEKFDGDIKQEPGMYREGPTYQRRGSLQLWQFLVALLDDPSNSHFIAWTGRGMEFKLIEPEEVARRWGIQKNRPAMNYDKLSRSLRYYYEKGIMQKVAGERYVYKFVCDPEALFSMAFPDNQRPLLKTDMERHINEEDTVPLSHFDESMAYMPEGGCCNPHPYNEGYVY
Sequence of SPIB (Q01892 whole entry): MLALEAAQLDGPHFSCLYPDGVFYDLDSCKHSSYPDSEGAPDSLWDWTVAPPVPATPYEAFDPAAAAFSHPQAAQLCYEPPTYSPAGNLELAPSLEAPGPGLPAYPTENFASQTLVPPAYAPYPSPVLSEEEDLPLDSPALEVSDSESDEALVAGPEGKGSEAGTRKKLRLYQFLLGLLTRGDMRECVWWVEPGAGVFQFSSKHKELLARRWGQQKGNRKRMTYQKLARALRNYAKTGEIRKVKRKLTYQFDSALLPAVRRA
Sequence of ELF4 (Q99607 whole entry): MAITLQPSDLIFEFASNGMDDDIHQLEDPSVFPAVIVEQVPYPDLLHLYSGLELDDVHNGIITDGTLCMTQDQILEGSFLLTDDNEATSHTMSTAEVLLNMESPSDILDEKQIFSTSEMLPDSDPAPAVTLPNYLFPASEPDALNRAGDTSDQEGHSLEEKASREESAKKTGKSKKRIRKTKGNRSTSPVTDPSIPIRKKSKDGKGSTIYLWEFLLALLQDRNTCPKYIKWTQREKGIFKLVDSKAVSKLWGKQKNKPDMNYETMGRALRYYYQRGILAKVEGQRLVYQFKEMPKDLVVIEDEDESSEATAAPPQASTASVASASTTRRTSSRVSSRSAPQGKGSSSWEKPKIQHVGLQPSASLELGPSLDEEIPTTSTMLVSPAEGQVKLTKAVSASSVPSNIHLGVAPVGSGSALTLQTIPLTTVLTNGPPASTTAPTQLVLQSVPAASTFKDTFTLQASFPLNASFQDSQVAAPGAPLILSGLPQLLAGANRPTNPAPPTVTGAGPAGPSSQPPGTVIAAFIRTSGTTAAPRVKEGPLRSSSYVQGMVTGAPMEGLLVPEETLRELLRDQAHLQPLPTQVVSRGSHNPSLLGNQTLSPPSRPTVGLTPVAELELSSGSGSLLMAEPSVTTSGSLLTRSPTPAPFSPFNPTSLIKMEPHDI
Sequence of ETV6 (P41212 whole entry): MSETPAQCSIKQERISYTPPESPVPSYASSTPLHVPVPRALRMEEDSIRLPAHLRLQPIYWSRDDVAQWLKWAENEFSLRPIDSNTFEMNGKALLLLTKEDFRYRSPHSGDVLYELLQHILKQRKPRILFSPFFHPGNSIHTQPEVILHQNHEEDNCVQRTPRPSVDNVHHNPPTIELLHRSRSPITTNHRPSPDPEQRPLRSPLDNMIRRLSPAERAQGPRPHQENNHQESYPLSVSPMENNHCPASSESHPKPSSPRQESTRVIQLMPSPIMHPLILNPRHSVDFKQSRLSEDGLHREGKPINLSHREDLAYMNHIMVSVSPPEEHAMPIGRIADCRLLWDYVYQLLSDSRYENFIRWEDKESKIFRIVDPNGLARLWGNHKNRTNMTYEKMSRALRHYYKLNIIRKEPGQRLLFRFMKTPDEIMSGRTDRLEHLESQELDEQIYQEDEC
Sequence of ETV5 (P41161 whole entry): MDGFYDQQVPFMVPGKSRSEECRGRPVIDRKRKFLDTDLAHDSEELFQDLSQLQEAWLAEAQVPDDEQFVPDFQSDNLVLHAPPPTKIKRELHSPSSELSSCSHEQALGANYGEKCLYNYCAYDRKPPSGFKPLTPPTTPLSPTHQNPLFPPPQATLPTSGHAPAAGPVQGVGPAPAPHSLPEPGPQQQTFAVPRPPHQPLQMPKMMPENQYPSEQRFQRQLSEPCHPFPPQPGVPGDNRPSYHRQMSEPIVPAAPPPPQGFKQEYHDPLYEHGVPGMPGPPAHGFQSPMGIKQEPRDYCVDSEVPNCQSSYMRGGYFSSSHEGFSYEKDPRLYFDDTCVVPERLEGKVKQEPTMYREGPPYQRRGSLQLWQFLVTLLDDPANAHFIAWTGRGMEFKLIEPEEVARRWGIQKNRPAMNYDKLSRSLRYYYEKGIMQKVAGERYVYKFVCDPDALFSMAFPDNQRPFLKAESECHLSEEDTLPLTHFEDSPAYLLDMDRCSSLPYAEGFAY
Sequence of ELF1 (P32519 whole entry): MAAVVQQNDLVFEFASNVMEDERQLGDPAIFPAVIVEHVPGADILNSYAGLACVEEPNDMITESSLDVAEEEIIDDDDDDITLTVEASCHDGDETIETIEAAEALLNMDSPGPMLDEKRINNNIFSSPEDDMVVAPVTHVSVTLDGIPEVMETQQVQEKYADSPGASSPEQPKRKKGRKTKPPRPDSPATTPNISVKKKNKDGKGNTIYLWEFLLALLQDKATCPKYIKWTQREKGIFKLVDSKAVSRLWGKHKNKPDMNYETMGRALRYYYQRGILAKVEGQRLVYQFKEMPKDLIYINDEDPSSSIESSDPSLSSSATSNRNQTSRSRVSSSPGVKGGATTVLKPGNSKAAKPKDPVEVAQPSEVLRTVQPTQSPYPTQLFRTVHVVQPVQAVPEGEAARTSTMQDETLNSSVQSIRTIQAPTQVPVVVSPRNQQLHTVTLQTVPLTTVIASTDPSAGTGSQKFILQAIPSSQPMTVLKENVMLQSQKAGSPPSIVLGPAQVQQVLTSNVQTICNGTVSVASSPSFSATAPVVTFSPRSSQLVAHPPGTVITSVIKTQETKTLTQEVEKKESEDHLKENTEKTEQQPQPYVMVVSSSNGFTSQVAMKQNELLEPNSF

With AACCGC, the binding signal is 1.07 fold enrichment (6-mer frequency, TF over GST control) with ELK1; 1.1 fold enrichment (6-mer frequency, TF over GST control) with GABPA; 1.09 fold enrichment (6-mer frequency, TF over GST control) with ERG; 1.11 fold enrichment (6-mer frequency, TF over GST control) with ELF1; 1.18 fold enrichment (6-mer frequency, TF over GST control) with EHF; 1.04 fold enrichment (6-mer frequency, TF over GST control) in the experiment with SPI1. Moreover, the binding signal with SPIB is 1.12 fold enrichment (6-mer frequency, TF over GST control); with FEV it was 1.09 fold enrichment (6-mer frequency, TF over GST control); with ETV5, 1.09 fold enrichment (6-mer frequency, TF over GST control); with ELF4, 1.12 fold enrichment (6-mer frequency, TF over GST control); with ETV2, 1.12 fold enrichment (6-mer frequency, TF over GST control); in the experiment with ELF3, 1.1 fold enrichment (6-mer frequency, TF over GST control). Besides, the binding signal in the experiment with ETV1 is 1.02 fold enrichment (6-mer frequency, TF over GST control); with ERF it was 1.08 fold enrichment (6-mer frequency, TF over GST control); with ETV3L it was 1.08 fold enrichment (6-mer frequency, TF over GST control); with ETS2, 1.1 fold enrichment (6-mer frequency, TF over GST control); in the experiment with ETV7 it was 1.07 fold enrichment (6-mer frequency, TF over GST control); with ETV3 it was 1.08 fold enrichment (6-mer frequency, TF over GST control). The binding signal with ETV6 was 1.19 fold enrichment (6-mer frequency, TF over GST control).
